Inconclusive results are not listed. Calls of active or inactive are those of the source. How the source made its calls: active means hit-call score of the fitted dose curve at least 0.9, where 1 is the maximum; inconclusive means response in the unintended direction; inactive means score below 0.9.
Test: ACEA_ER_AUC_viability: ACEA Biosciences xCELLigence Real-Time Cell Analysis on Estrogen Receptor Agonism for Viability (AID 2283782);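 further: hit means loss of impedance signal meaning reduced cell growth or viability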
Procedure, shortened: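 Viability endpoint: reduced impedance area under the curve relative to DMSO, recorded by real-time electrode sensing over ~80 h of continuous exposure. Duplicate plates of T47D in hormone-depleted medium; eight concentrations, 1:4 dilutions, 100 uM maximum.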

SMILES | outcome | AC50
CCO[Si](CCCN=C=O)(OCC)OCC | inactive | 
O=CC1CC1 |  | 65 µM (active)
O=c1n(CCO)c(=O)n(CCO)c(=O)n1CCO | inactive | 
CCOc1nc(F)cc2nc(S(=O)(=O)Nc3c(Cl)cccc3C(=O)OC)nn12 | inactive | 
CCCC(=O)OCc1ccccc1 | inactive | 
O=S(=O)(O)CC(O)CCl (stereo not given) | inactive | 
OCCCS |  | 44.4 µM (active)
C=C1[C@H]2CC[C@@H]3[C@H]2C(C)(C)CCC[C@]13C | inactive | 
COc1cc(C)ccc1C(C)C | inactive | 
Cc1cc(C)c(C)c(C)c1 | inactive | 
Cc1cccc(C(=O)O)c1 | inactive | 
CNC(=S)N(C)C | inactive | 
CC(=O)OC1C2(C)CCC(C2)C1(C)C (stereo not given) | inactive | 
CC(C)=CCC/C(C)=C\C#N | inactive | 
CCCCCCCCCCCCCCCC[N+](C)(C)CC |  | 12.3 µM (active)
Nc1ccc(N=Nc2ccccc2)c(N)n1 | inactive | 
CC(C)CCCC(C)CC=O (stereo not given) | inactive | 
C=C(C)C(=O)OCC(C)C | inactive | 

SMILES | outcome | AC50
CC(=O)C=CC1C(C)=CCC(C)C1(C)C (stereo not given) | inactive | 
CC(C)c1ccc(C#N)cc1 |  | 50 µM (active)
O=C1CCCN1CCO | inactive | 
CC(=O)OCCC1CCCCC1 | inactive | 
O=S(=O)(O)c1ccc2cc(O)c(S(=O)(=O)O)cc2c1 |  | 50 µM (active)
CC(C)C(=O)C(C)C |  | 19.7 µM (active)
CC(C)COC(=O)C=Cc1ccccc1 | inactive | 
CCCCCCCCCCC=CC#N |  | 50 µM (active)
CC(C)C1=CC2=CC[C@@H]3[C@](C)(CCC[C@@]3(C)C(=O)O)[C@H]2CC1 | inactive | 
CC(C)c1ccc(C=O)cc1 | inactive | 
CO[Si](OC)(OC)c1ccccc1 | inactive | 
CC(=O)CC(N)=O | inactive | 
COC(=O)c1ccccc1OC |  | 50 µM (active)
O=[N+]([O-])c1ccc(CO)cc1 | inactive | 
O=Nc1ccc(O)cc1 | inactive | 
CC(C)CC(O)Cc1ccccc1 (stereo not given) | inactive | 
C=CC(C)(CCC=C(C)C)OC(=O)C(C)C (stereo not given) | inactive | 
